Source: PubChem BioAssay AID1259374 (The Scripps Research Institute Molecular Screening Center, 2018)
Where “and” joins values, the source holds several entries; their conditions need not be identical. Identical values can stand only once. Screen size: about 650,000 compounds; about 5,900 (0.91%) were called active. Rule as the data show it: active = inhibition above about 50%; inactive = the rest. The entries come from a sample that favours actives as a whole. Some compounds were tested as several samples or in several runs, with calls that do not always agree.

Molecular target: Microphthalmia-associated transcription factor (Homo sapiens) (UniProt O75030)
Sequence (O75030 whole entry, looked up): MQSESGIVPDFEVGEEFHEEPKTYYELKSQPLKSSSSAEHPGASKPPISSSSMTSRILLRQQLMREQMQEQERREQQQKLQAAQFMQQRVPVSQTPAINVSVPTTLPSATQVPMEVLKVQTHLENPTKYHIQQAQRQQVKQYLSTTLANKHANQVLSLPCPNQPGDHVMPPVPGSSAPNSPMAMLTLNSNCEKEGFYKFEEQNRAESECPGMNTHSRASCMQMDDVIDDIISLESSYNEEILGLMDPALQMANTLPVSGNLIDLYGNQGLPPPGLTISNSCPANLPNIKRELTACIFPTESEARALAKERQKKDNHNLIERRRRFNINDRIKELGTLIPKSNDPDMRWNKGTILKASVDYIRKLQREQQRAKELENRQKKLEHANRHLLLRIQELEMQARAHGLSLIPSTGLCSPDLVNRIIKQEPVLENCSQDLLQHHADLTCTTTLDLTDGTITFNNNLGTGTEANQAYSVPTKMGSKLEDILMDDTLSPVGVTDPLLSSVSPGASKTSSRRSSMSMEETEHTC
Experiment: MITF inhibitors, primary screen, biochemical, AlphaScreen, human (AID 1259374);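 also: 0% = vehicle wells with protein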
Settings: AlphaScreen MITF homodimerization, bead proximity signal; at 2.6 µM; stronger effect = higher value

Compound | inhibition
COc1cc(CNC(C)(C)C)ccc1OCCO | -1.33% (inactive)
N#Cc1ccc(-c2cccnc2)nc1SCC(=O)c1ccc(Cl)cc1 | -7.18% (inactive)
Cc1ccc(C)c(NCN2C(=O)CSC2=O)c1 | 17.9% (inactive)
C/C(=N\Nc1ccc(Cl)c(C(=O)O)c1)c1ccc([N+](=O)[O-])cc1 | 0.79% (inactive)
COc1ccccc1CN1CCN(c2ccccn2)CC1 | 45.1% (inactive)
Cc1ccc(NC(=O)CC[C@H]2CN(Cc3ccncc3)CC[C@H]2N2CCOCC2)cc1 | -7.04% (inactive)
C/C(=N\NC(=O)C(O)c1ccccc1)c1ccc2c(c1)CCCC2 (stereo not given) | -5.38% (inactive)
Cc1nc(Nc2ccncc2)cc(-c2ccc(F)cc2)n1 | 0.1% (inactive)
NC(=O)N/N=C1\CCCCC1c1ccccc1 (stereo not given) | -1.85% (inactive)
CC(=O)NS(=O)(=O)c1ccc(-c2ccc(/C=C3/C(=O)N(CCCO)C(=O)C(C#N)=C3C)o2)cc1 | 3.37% (inactive)
COc1ccc(C(=O)Oc2ccc3c(C(F)(F)F)cc(=O)oc3c2C)cc1OC | 6.47% (inactive)
Cc1nccn1CC(O)COc1ccc(Br)cc1 (stereo not given) | 4.86% (inactive)
N#C/C(=C\c1ccc(-c2ccc(F)cc2)o1)C(=O)O | 9.25% (inactive)
CCC(C)Oc1cccc(OCCN2CCN(C)CC2)c1 (stereo not given) | -22.9% (inactive)
COc1cccc(CN2CCN(C/C=C/c3ccccc3)CC2)c1OC | 63.1% (active)
COc1cc(Nc2nc(Nc3cc(OC)c(OC)c(OC)c3)c3[nH]cnc3n2)cc(OC)c1OC | -7.41% (inactive)
CC(C)N1CCN(C(=O)CC2(c3ccccc3)CC(=O)N(CCc3ccccn3)C2=O)CC1 (stereo not given) | 18.7% (inactive)
CCOc1cc(C2C3=C(CCCC3=O)N(CC)C3=C2C(=O)CCC3)cc(Cl)c1O | 3.45% (inactive)
CCN(CCCNC(=O)Cn1c(=O)[nH]c2ccccc2c1=O)c1cccc(C)c1 | -6.52% (inactive)
CN1C(=O)c2ccc(NC(=O)c3c(F)cccc3F)cc2C1=O | 4.14% (inactive)
Cn1cnnc1SCC(=O)N1CCN(c2ccccc2)CC1 | 1.28% (inactive)
CCOc1ccccc1N1CCN(CC2CC3C=CC2C3)CC1 (stereo not given) | 4.32% (inactive)
COc1ccc(Cc2nnc(N/N=C/c3ccccc3O)[nH]c2=O)cc1OC | 112% (active)
CCN1CCN(CCCCOc2ccccc2F)CC1 | 63.7% (active)

Compound | inhibition
N#CCSc1nc2[nH]ncc2c(=O)n1-c1cccc(C(F)(F)F)c1 | 1.44% (inactive)
COC(=O)c1c(OCCCN(C)C)cc(=O)n2c1CCN(C(=O)c1ccc(F)cc1)CC2 | -2.23% (inactive)
CCN1CCN(CCCOc2ccc(C(C)=O)cc2OC)CC1 | 77.9% (active)
CCc1ccc(N=c2oc3c(C)ncc(CO)c3cc2C(N)=S)cc1 | 3.64% (inactive)
OCCC1CN(Cc2ccc(F)c(F)c2)CCN1C1CCCC1 (stereo not given) | -7.36% (inactive)
COc1ccc(NC(=O)CN2CCN(S(=O)(=O)c3cc(Cl)ccc3OC)CC2)c(OC)c1 | 6.53% (inactive)
CCNC(=O)CSc1ccc(C)cc1 | 1.07% (inactive)
O=C(O)c1cccc(-n2[nH]c(-c3ccccc3)cc2=O)c1 | 7.2% (inactive)
O=C(Cc1cccs1)N/N=C\c1ccc(Cl)c(Cl)c1 | -9.59% (inactive)
CCCCCc1ccc(-c2ccc(C(=O)Oc3ccc(-c4ccccc4)cc3)cc2)nc1 | 3.19% (inactive)
CC1CCCCC1NC(=O)CSc1nnc(-c2ccncc2)n1CCCN(C)C (stereo not given) | 85.7% (active)
O=C(N/N=C/c1ccccc1Cl)C(=O)N/N=C/c1ccccc1Cl | 17.2% (inactive)
CC1=C(C(=O)OCC(C)C)C(c2cccc(OCc3ccccc3)c2)C2=C(CCCC2=O)N1 (stereo not given) | 0.37% (inactive)
CN1CC(CO)O/C1=C(C#N)\C=C1\Nc2ccccc2C1=O (stereo not given) | 21.7% (inactive)
O=c1c2ccccc2nc(-c2ccc(Cl)cc2)n1CCCCOc1ccccc1F | -6.63% (inactive)
CCCc1[nH]n(-c2ccc(F)cc2)c(=O)c1CNN1CCOCC1 | -2.83% (inactive)
CCN1CCN(Cc2c(O)ccc3c2O/C(=C\c2cc(OC)ccc2OC)C3=O)CC1 | -14.3% (inactive)
COc1cc(CN2CCN(C(=O)c3cc(OC)c(OC)c(OC)c3)CC2)cc(OC)c1O | -11% (inactive)
CCOC(=O)COc1cccc2c1CCN(Cc1ccccc1)C2=O | -3.19% (inactive)
Cc1cc(SCC(=O)N2CCOCC2)nc2ccccc12 | 14.6% (inactive)
CCCCCNC(=O)COc1ccccc1C#N | -3.44% (inactive)
CC(C)C[C@@H]1NC(=O)[C@@H]2C[C@H](NC(=O)Nc3c(Cl)cccc3Cl)CN2C1=O | 2.93% (inactive)
c1ccc(CCCNc2nccc(Nc3ccncn3)n2)cc1 | 10.6% (inactive)
CCCn1c(C)cc(-c2csc(NC(=O)Cc3ccsc3)n2)c1C | 73.1% (active)

Compound | inhibition
c1ccc(CSc2nc(C3CC3)nc3ccccc23)nc1 | -3.42% (inactive)
O=C(c1ccccc1F)N1CCN(c2ccc(-c3cccnc3)nn2)CC1 | 4.6% (inactive)
O=C(Nc1ccc(F)cc1F)c1cc([N+](=O)[O-])ccc1Cl | -3.07% (inactive)
Cc1ccc(-c2c(C(=O)Nc3cccc(O)c3)oc(=O)c3ccccc23)cc1 | 26.8% (inactive)
CC(C)CC(=O)N1CCc2ccccc21 | 5.19% (inactive)
COc1ccc2c(c1)CC(C(=O)Nc1ccc(-c3cn[nH]c3)cc1OCCN(C)C)CO2 (stereo not given) | 3.86% (inactive)
O=C(NCc1ccccc1)N1CCN(c2ccc(-c3ccncc3)nn2)CC1 | -7.08% (inactive)
COc1ccc(/C=C/C(=O)NCc2ccccc2OC)cc1 | -9.24% (inactive)
O=C(Nc1ccccc1)C(Cc1ccccc1)N1C(=O)c2ccccc2C1=O (stereo not given) | 3.18% (inactive)
COCc1nc2ccccc2n1CCc1noc(-c2ccco2)n1 | 82% (active)
C=CCNC(=O)c1sc(=S)n2c1[nH]c(=O)c1ccc(C(=O)OC)cc12 | 1.34% (inactive)
COc1cc(C(=O)/C(=C/c2ccccc2F)c2nc3ccccc3o2)cc(OC)c1OC | 5.52% (inactive)
COc1ccc(CCCOC(Cn2ccnc2)c2ccc(OC)cc2)cc1 (stereo not given) | -16.1% (inactive) and 0.54% (inactive)
CC(C)NC(=O)/C=C/c1cccc([N+](=O)[O-])c1 | -4.32% (inactive)
O=C1N[C@H](CO)C(=O)N2CCN(Cc3cccc(F)c3)C[C@H]12 | 10.2% (inactive)
O=C(CNCc1ccc(F)cc1)Nc1ccc(N2CCCC2)cc1 | 53.1% (active)
CCN(C(=O)Cc1nc(N)n[nH]1)C1(C(=O)Nc2ccc(C)cc2)CCCCC1 | 63% (active)
COC(=O)Oc1c([N+](=O)[O-])cc2oc(=O)sc2c1[N+](=O)[O-] | 59.1% (active)
Cc1ccc(C)c(-n2c(SCCN3CCOCC3)nnc2-c2cccnc2)c1 | -3.61% (inactive)
COc1ccc(C(=O)N2CCN(Cc3cc(OC)c(OC)cc3OC)CC2)cc1 | -7.92% (inactive)
Cc1nc2sc(C(c3ccccc3Cl)N3CCC4(CC3)OCCO4)c(O)n2n1 (stereo not given) | 60% (active)
Cc1nc2sccn2c1CN1CCC(C2(Cc3ccccc3)NC(=O)NC2=O)CC1 (stereo not given) | -18.4% (inactive)
CC(C)(C)NCCOCCOc1ccc(Cl)c(Cl)c1 | 73.1% (active)
CCOc1ccccc1N(CC(=O)NC(C)(C)CC)C(=O)CCC(=O)Nc1nccs1 | -1.1% (inactive)

Compound | inhibition
COC(=O)c1cccc(NS(=O)(=O)c2ccc3ccccc3c2)c1C | 52.5% (active)
O=C(CCCN1C(=O)/C(=C\c2ccco2)SC1=S)Nc1ccccc1C(=O)O | 9.5% (inactive)
COC(=O)c1cccc(NC(=O)c2ccccc2NS(=O)(=O)c2ccc(C)cc2)c1C | -6.07% (inactive)
Cn1c(-c2ccccc2)cnc1NCc1cccc(F)c1 | 38% (inactive)
O=C(Cc1ccc(F)cc1)Nc1cnn(-c2cccc(C(=O)Nc3ccc(N4CCOCC4)cc3)c2)c1 | -19.1% (inactive)
COc1cc(OC)c(OC)cc1CN1CCN(C(=O)c2ccccc2F)CC1 | 17.8% (inactive)
CC1(C)CC(=O)C2=C(C1)Nc1ccccc1N(C(=O)Cc1ccccc1)C2c1cccc(F)c1 (stereo not given) | 0.57% (inactive)
Cc1ccc(C)c(NC(=S)N(Cc2ccccc2C)CC2CCC(C(=O)O)CC2)c1 (stereo not given) | 13.3% (inactive)
Cc1ccc(NC(=O)Cn2c(=O)[nH]n(-c3ccccc3)c2=O)cc1C | -10.5% (inactive)
CCCNCc1nc(-c2ccc(OC)c(OC)c2)no1 | 11.7% (inactive)
COc1ccccc1NC(=O)Cn1cnc2sc(C(=O)O)c(C)c2c1=O | -5% (inactive)
CNCC(O)c1ccc(O)c(O)c1 (stereo not given) | 83.8% (active) and -4.84% (inactive) and -7.17% (inactive)
COc1ccc(CN2CCN(Cc3ccccc3C)CC2)c(OC)c1OC | 56.1% (active)
Cn1c(C(=O)O)c(CC(=O)Nc2ccc(F)cc2)c2ccccc21 | -7.75% (inactive)
O=C(Cc1cccc2ccccc12)Nc1nnc(-c2ccco2)o1 | 6.58% (inactive)
CCOC(=O)C(C)Oc1cccc2c(=O)n(CC(=O)Nc3ccc(C)c(Cl)c3)ccc12 (stereo not given) | -3.54% (inactive)
CCN(CC)CC(=O)Nc1c2c(nc3ccccc13)N(c1cccc(C)c1)CC2 | 65.6% (active)
COc1ccc(Nc2cc(N3CCN(c4ncccn4)CC3)c3noc4c3c2C(=O)c2ccccc2-4)cc1 | 0.37% (inactive)
c1ccc(-c2cc(NCCCn3ccnc3)nc(-c3ccccn3)n2)nc1 | 115% (active)
Fc1ccc(CN2CCN(C3CCCC3)CC2)cc1 | 57.1% (active)
COC(=O)c1c(OC2CCCC2)cc(=O)n2c1CCN(Cc1cccnc1)CC2 | 2.84% (inactive)
CCOC(=O)c1sc(NC(=O)C(C)Sc2nnc(CNC(=O)c3ccc(Cl)cc3Cl)n2C)c(C(=O)OCC)c1C (stereo not given) | -5.12% (inactive)
OCCC1CN(Cc2cccc(F)c2)CCN1C1CCCC1 (stereo not given) | 14.7% (inactive)
